Values without a mark were called inactive. The source made the active and inactive calls. No rule for the calls is given here.

By IC50 is commonly meant the point on the concentration scale where inhibition reaches its midpoint.

The experiment can be described thus: XO enzyme superoxide output inhibition – biochemical, IC50, set 2, NOX1 inhibitor project, late-stage follow-up (AID 435009). As to conditions: Xanthine oxidase enzyme assay, ROS/superoxide detection.
As for `Oc1c(Br)cc(/C=N/Nc2c(Cl)cncc2Cl)cc1Br`, the IC50 was more than 5 µM.

As for `Fc1ccc(NC(=S)NNC(=S)Nc2ccccc2)cc1`, the IC50 is 0.5 µM (active).

In the case of `COc1cc(-c2nc(-c3ccccc3)c(-c3ccccc3)[nH]2)cc(OC)c1O`, the half-maximal inhibitory concentration (IC50) was 0.9 µM (active).

For the compound `FC(F)(F)c1ccc2c(c1)Nc1ccccc1S2`, the IC50 is 5 µM (active).

`COc1cc(-c2nc(-c3ccccc3)c(-c3ccccc3)[nH]2)ccc1O`: the IC50 is 0.01 µM (active).

With `CSc1ccc(NC(=O)Nc2ccc(N(C)C)cc2)cc1`, the IC50 is 1.2 µM (active).

On to `CN(C)c1ccc(NC(=O)Nc2ccc(OCc3ccccc3)cc2)cc1`, for which the IC50 was 1.3 µM (active).

Consider `Cc1cc(Cl)ccc1NC(=S)NNC(=S)Nc1ccc(F)cc1`, for which the IC50 is 3.3 µM (active).

Regarding `CN(C)c1ccc(/C=N/Nc2c(Cl)cncc2Cl)cc1`, the IC50 is more than 5 µM.
